PubChem BioAssay (Tox21)
Inconclusive results are not listed. The source made the active and inactive calls. The call rests on the fitted dose curve; in most records, active means well fitted inhibition curve with a large enough effect in the signal ratio in the repeat runs (not every such curve was filed as active); inconclusive means weak or mixed curves; inactive means flat fitted curve, though single readings scatter; the % refers to the signal ratio.

Biological target: Progesterone receptor (Homo sapiens) (UniProt P06401)
Sequence (P06401 whole entry, looked up): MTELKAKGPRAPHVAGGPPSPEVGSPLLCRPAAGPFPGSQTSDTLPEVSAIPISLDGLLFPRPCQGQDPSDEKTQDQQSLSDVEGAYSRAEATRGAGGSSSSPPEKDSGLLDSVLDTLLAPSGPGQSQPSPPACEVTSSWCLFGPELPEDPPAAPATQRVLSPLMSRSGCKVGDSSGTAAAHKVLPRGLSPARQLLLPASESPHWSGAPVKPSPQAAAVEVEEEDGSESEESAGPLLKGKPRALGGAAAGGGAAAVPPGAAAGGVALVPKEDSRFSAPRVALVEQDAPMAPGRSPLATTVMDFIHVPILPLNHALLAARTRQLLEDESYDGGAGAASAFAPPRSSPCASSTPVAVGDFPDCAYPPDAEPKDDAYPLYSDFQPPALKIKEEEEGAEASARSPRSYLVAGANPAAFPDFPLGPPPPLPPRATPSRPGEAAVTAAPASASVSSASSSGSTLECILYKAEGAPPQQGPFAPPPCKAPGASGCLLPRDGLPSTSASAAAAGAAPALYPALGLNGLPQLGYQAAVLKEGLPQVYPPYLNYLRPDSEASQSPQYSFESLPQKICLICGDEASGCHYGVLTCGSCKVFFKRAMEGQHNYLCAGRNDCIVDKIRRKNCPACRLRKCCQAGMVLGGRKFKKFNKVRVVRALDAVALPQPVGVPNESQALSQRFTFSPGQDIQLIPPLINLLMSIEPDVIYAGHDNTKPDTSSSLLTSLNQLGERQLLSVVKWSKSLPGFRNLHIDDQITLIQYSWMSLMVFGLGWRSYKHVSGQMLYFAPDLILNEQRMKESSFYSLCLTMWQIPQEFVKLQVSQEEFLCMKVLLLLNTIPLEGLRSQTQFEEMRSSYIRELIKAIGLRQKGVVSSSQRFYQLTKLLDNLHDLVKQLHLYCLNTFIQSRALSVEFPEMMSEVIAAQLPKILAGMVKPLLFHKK
Assay: qHTS assay to identify small molecule antagonists of the progesterone receptor (PR) signaling pathway (AID 1346795)
Conditions: PR-UAS-bla HEK293T, beta-lactamase FRET ratio, 16 h; series mostly up to 92.4 µM; activity change, negative = inhibition: at the top concentration
Source text: National Center for Advancing Translational Sciences [NCATS]
NIH Chemical Genomics Center [NCGC]
U.S. Environmental Protection Agency [EPA]
National Institutes of Environmental Health Sciences [NIEHS]
National Toxicology Program [NTP]
U.S. Food and Drug Administration [FDA]
Progesterone receptor (PR), a nuclear hormone receptor, plays an important role in development, metabolic homeostasis and reproduction. […] Endocrine disrupting chemicals (EDCs) and their interactions with steroid hormone receptors like PR causes disruption of normal endocrine function. To identify the compounds that inhibit PR signaling, a PR-UAS-bla GripTite cell line i.e. PR-UAS-bla HEK293T (Invitrogen, Carlsbad, CA, USA) containing a beta-lactamase reporter gene under the control of an Upstream Activator Sequence (UAS) was used to screen Tox21 10K compound library.
Tox21 Assay Protocol Summary:
PR-UAS-bla HEK293T cells were dispensed at 3,000 cells/4 uL of assay medium containing 2% charcoal stripped FBS per well into black wall/clear-bottom 1536-well plates using a Multidrop Combi (ThermoFisher Scientific, Waltham, MA) dispenser. After the assay plates were incubated at a 37C and 5% CO2 for 6 hr, 23 nL of compounds dissolved in DMSO, positive controls or DMSO only was transferred to the assay plate by a Pintool station (Kalypsys, San Diego, CA), followed by addition of 1 uL (1nM as final concentration) of Promegestone (R5020) in assay medium using a BioRAPTR FRD (Flying Reagent Dispenser, Aurora Discovery, San Diego, CA). The plates were incubated at 37C and 5% CO2 for 16 hr. Then 1 uL of LiveBLAzer B/G FRET substrate was added using a FRD. After the plates were incubated at room temperature for 2 hours, fluorescence intensity was measured by an Envision plate reader (PerkinElmer, Shelton, CT).
On the % scale 0 is the no-effect control and ±100 the full control effect; potency means the concentration at half of the fitted maximal effect.

Row | SMILES | Potency | activity change, negative = inhibition
1 | CC(=O)Nc1ccc(N=Nc2cc(C)ccc2O)cc1 | 48.6 µM (active) | –
2 | CCNc1nc(NC(C)(C)C)nc(OC)n1 | – | -18% (inactive)
3 | CCCCCCCCCCCC(=O)Cl | – | -6% (inactive)
4 | CCCCCCCCOC(=O)c1cc(O)c(O)c(O)c1 | 30.6 µM (active) | –
5 | O=C(CCN1CCC(c2ccccc2)C1)c1ccc2c(c1)OCCO2 (stereo not given) | – | -0.986% [at 42.5 µM] (inactive)
6 | C1CCSC1 | – | 1.81% (inactive)
7 | O=C(c1ccccc1)c1ccc(Cl)cc1 | – | -0.535% (inactive)
8 | Cn1c(=O)[nH]c2ncn(C)c2c1=O | – | 2.14% (inactive)
9 | CC(=O)CC(N)=O | – | 1.8% (inactive)
10 | c1ccc(C[P+](c2ccccc2)(c2ccccc2)c2ccccc2)cc1 | – | -20.9% (inactive)
11 | CCCCCCCC/C=C\CCCCCCCC(=O)N(CCO)CCO | 43.1 µM (active) | –
12 | C=CC(=O)OCC(Br)CBr (stereo not given) | – | -0.384% (inactive)
13 | CC(C)=CCC[C@H](C)CC=O | – | -0.749% (inactive)
14 | Oc1cccc2c(O)cccc12 | 48.6 µM (active) | –
15 | Nc1cc([N+](=O)[O-])cc(Cl)c1O | – | -4.7% (inactive)
16 | CCc1cccc(C)c1N(C(=O)CS(=O)(=O)O)C(C)COC (stereo not given) | – | 2.05% (inactive)
17 | CCOC(=O)OC(=O)OCC | – | -2.86% (inactive)
18 | CC(C=O)c1ccccc1 (stereo not given) | – | -3.62% (inactive)
19 | CC(Cc1ccc(O)c(O)c1)C(C)Cc1ccc(O)c(O)c1 (stereo not given) | 61.1 µM (active) | –
20 | Brc1cc(Br)cc(Br)c1 | – | 0.22% (inactive)

Row | SMILES | Potency | activity change, negative = inhibition
21 | Cc1ccc2n[nH]nc2c1 | – | -6.72% (inactive)
22 | Cn1ccnc1 | – | 3.27% (inactive)
23 | C=CC(=O)O[C@H]1C[C@@H]2CC[C@@]1(C)C2(C)C | – | 0.096% (inactive)
24 | CSc1nnc(C(C)(C)C)c(=O)[nH]1 | – | 0.168% (inactive)
25 | CCCCCCCCCCCCS(=O)(=O)Cl | – | -1.09% [at 18.9 µM] (inactive)
26 | CC1=C(/C=C/C(C)=C/C=C/C(C)=C\C(=O)O)C(C)(C)CCC1 | – | -10.7% (inactive)
27 | CCCCCCCCCC[N+](C)(CCCCCCCCCC)CCC[Si](OC)(OC)OC | – | 5.11% (inactive)
28 | CCc1cccc(C)c1N(C(=O)C(=O)O)C(C)COC (stereo not given) | – | -2.06% (inactive)
29 | CCOC=C(C(=O)OCC)C(=O)OCC | – | 0.459% (inactive)
30 | O=C1c2ccccc2C(=O)c2c(Cl)cccc21 | – | -8.72% [at 42.5 µM] (inactive)
31 | N#Cc1ccc(C/C(=N/NC(=O)Nc2ccc(OC(F)(F)F)cc2)c2cccc(C(F)(F)F)c2)cc1 | 27.3 µM (active) | –
32 | C/C(=N\[Si](C)(C)C)O[Si](C)(C)C | – | 0.677% (inactive)
33 | Cc1cccc(C)c1C | – | 3.94% (inactive)
34 | CC(C)(C)c1cc(CCC(=O)OCCSCCOC(=O)CCc2cc(C(C)(C)C)c(O)c(C(C)(C)C)c2)cc(C(C)(C)C)c1O | – | -2.92% [at 42.5 µM] (inactive)
35 | C=CC(C)(C)O | – | 4.19% (inactive)
36 | C=C1CC[C@H]2O[C@]2(C)CC[C@@H]2[C@@H]1CC2(C)C | – | -0.165% (inactive)
37 | O=C1OCc2ccccc21 | – | 0.896% (inactive)
38 | CCCCCCCCCCCCN1CCCC1=O | 48.6 µM (active) | –
39 | CCN(CC)c1ccc(N=Nc2ccccc2)cc1 | 19.3 µM (active) | –
40 | CCOC(=O)[C@H](O)[C@@H](O)C(=O)OCC | – | 4.78% (inactive)
